ELG1 DNA repair – inhibitors of ELG1-dependent DNA repair in HEK293T cells. Potency, µM (doses to about 46.1 µM), actives largely listed as inhibitors. HEK293T ELG1-luciferase reporter, luminescence, 16 h; DNA damage induced by 5-fluorouridine. hit rate 2.3% among 330,000. AID 504467; also: nearly all actives have a fitted effect of over 55% in size
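5-Fluorouridine DNA damage + compound/DMSO, 2,000 cells/well, 16 h, 37 °C/5% CO2. ONE-Glo, 30 min RT, luminescence. Readout = decrease in reporter signal.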
VP16 counter – inhibits Gal4-VP16 luciferase reporter, ROR gamma counter-screen; Drosophila S2 Gal4-VP16 UAS-luciferase, luminescence, 20 h; Potency, µM (titrated, usually from 53.6 µM), most hits filed as inhibitors; hit rate 3.5% among 310,000;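 also: Gal4-VP16 expression switched on by copper sulfate through the metallothionein promoter; nearly all actives have a fitted effect of over 50% in size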
TDP1 cell CPT – growth inhibition of DT40 Tdp1-/-;hTDP1 cells with camptothecin (screen for TDP1 inhibitors). chicken DT40 Tdp1-/-;hTDP1 cells + 20 nM CPT, ATP luminescence, 48 h. Potency, µM (titrated, usually from 46.2 µM), actives largely listed as inhibitors. hit rate 12% among 420,000; also: nearly all actives have a fitted effect of over 55% in size
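Cell growth measured by CellTiter-Glo luminescence after a minimum 48 h, 37 C compound exposure with 20 nM CPT in Tdp1-knockout DT40 cells stably expressing hTDP1, seeded 400/well; qHTS titration format.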
DT40 TDP1 no CPT – qHTS for Inhibitors of human tyrosyl-DNA phosphodiesterase 1 (TDP1): qHTS in cells in absence of CPT. Potency, µM (top dose mostly 46.2 µM), usual class: inhibitors. DT40 Tdp1-/- hTDP1 cells, no CPT, ATP luminescence, 48 h. hit rate 15% among 420,000; also: nearly all actives have a fitted effect of over 55% in size
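Seeded 400 DT40-hTDP1 cells/well (vehicle DMSO, no 20 nM CPT); pinned compounds; ≥48 hr at 37 °C; CellTiter-Glo luminescence as viability measure.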
RORgamma inh – blocks mouse ROR gamma transcriptional activity; P51450; Drosophila S2 Gal4-RORgamma UAS-luciferase reporter, 20 h; Potency, µM (titrated, usually from 53.6 µM), actives largely listed as inhibitors; hit rate 5.4% among 310,000; also: nearly all actives have a fitted effect of over 60% in size
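Luminescence from a UAS-regulated Photinus luciferase reporter in stably transfected Drosophila Schneider cells is measured; decreased signal marks ROR gamma inhibition. Fusion expression is induced by 700 uM copper sulfate for 20 hr.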
ALOX12 inh – ALOX12 (human) lipoxygenase inhibition. P18054. purified 12hLO, xylenol orange hydroperoxide absorbance. Potency, µM (series often up to 108 µM), most hits filed as inhibitors. hit rate 1.1% among 580,000. AID 1671190
Target sequence (P18054 whole entry, looked up): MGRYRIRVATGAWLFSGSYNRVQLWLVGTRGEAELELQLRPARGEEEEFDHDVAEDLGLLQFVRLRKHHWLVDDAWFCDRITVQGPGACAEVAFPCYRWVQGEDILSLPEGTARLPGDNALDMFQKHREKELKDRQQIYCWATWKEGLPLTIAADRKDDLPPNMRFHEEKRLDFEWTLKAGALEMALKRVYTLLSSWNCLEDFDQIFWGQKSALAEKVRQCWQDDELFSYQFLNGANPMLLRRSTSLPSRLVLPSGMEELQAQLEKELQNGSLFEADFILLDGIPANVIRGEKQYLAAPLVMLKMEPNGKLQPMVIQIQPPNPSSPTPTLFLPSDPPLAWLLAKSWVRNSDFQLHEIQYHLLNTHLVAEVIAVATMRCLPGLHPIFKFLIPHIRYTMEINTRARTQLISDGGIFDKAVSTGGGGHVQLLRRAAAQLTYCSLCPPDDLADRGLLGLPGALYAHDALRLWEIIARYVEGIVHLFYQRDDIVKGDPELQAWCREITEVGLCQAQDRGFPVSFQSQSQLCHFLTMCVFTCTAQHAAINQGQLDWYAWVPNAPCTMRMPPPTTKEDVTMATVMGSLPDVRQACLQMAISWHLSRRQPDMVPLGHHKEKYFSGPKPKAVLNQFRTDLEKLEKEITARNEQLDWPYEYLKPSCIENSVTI
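Purified human 12hLO (150 nM final) in 25 mM Hepes, 0.01% Triton X-100, pH 7.0 was preincubated 15 min at room temperature with compound. Then 40 uM arachidonic acid was added, 30 min. Hydroperoxide was read by Fe-XO absorbance ratio 573/405 nm.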
Hits are given with their value; - = inactive; ? = inconclusive; . = no result given; ! = a repeat was not active; [ ] = another dose, or the depositor's remark. This is a sample that favours compounds with a hit; in the whole collection about 15% have one here. Calls follow the shape of the dose curve; as a rule, active = well fitted curve in the direction sought with a large enough effect; inconclusive = small, poorly fitted or top-dose-only effect, or another doubt; inactive = no such curve, though single readings can be large; an effect the other way counts as inactive or inconclusive.

SMILES | ELG1 DNA repair | VP16 counter | TDP1 cell CPT | DT40 TDP1 no CPT | RORgamma inh | ALOX12 inh
COC(=O)[C@@H]1[C@@H](CO)[C@@H]2Cn3c(cccc3=O)[C@H]1N2C(=O)Nc1cc(F)ccc1F | . | . | . | . | . | -
C[C@]12CCC3C(CC[C@H]4CC(=O)CC[C@]34C)C1CCC2=O (stereo partly specified) | - | . | ? | ? | . | -
CN(C)P(=NC(=S)c1cccn1C)(N(C)C)N(C)C | . | 16µM | 8.2µM | 4.1µM | 7.9µM | 40µM
O=c1[nH]c2ccccc2n1C1CCN(C(c2ccccc2OC(F)(F)F)c2nnnn2-c2ccc3c(c2)OCCO3)CC1 (stereo unspecified) | . | . | 7.3µM | 4.6µM | . | -
CC1(C)CC(=O)C2=C(C1)OC(N)=C([N+](=O)[O-])C2c1ccc(C#N)s1 (stereo unspecified) | - | - | 20.6µM | ? | - | -
CC(C)CN1Cc2cc(-c3ccccc3)ccc2-n2nncc2C1 | . | . | ? | ? | . | -
COC(=O)C1=C(c2ccc3ccccc3c2)C[C@@H]2CC[C@H]1N2C(=O)NC(C)C | - | . | ? | 18.4µM | . | -
CN(C)C1(c2nnnn2-c2ccc(Cl)cc2)CCCCC1 | - | - | - | ? | - | -
CCCCCCCCCCCCCCCC[N+](C)(C)C | - | ? | 2.3µM | 1.8µM | ? | ?
Cc1noc(C)c1COc1ccc(CC(=O)N2CCN(CC(=O)N3CCCC3)CC2)cc1 | . | . | . | . | . | -
CC1Cc2cc(S(=O)(=O)N(Cc3ccccc3)C(C)C)ccc2N1C(=O)C1CCC1 (stereo unspecified) | . | . | ? | 20.6µM | . | -
CCC(=O)Nc1ccccc1-c1nc2ccccc2n(C(CC)C(=O)Nc2cccc(Cl)c2)c1=O (stereo unspecified) | . | . | 25.9µM | 20.6µM | . | -
Cc1ccc(C(=O)N2CCC3(CC2)c2nccn2-c2ccccc2CN3CC(C)C)cc1F | . | . | . | . | . | -
CCN(CC)C(=O)Oc1cc2c(-c3cc4cccc(OC)c4o3)cc(=O)oc2cc1C | ? | - | 16.4µM | 23.1µM | - | -
CC(=O)c1ccc(NC(=O)NC[C@H]2C[C@@H]3CCN2C[C@@H]3CN2CCC(C)CC2)cc1 | . | . | . | . | . | -
CN(Cc1cccc(-c2ccncc2)c1)C(=O)Oc1ccc([N+](=O)[O-])cc1 | . | . | 20.6µM | 16.4µM | . | .
COCC(=O)NC[C@H]1C[C@@H]2CCN1C[C@@H]2c1cc(-c2cccs2)nn1C | . | . | . | . | . | -
O=C1c2cccc3cc([N+](=O)[O-])cc(c23)C(=O)N1c1ccccc1O | - | - | 20.6µM | 16.4µM | - | -
O=c1c(C=NCCN2CCNCC2)c(O)n(C2CCCCC2)c(=O)n1C1CCCCC1 | - | - | 16.4µM | ? | ? | .
Cc1cccc(C)c1-n1nnnc1C(c1ccccc1OC(F)(F)F)N1CCC(n2c(=O)[nH]c3ccccc32)CC1 (stereo unspecified) | . | . | 8.2µM | 5.8µM | . | -
CO/C1=C\C(C)=C\[C@@H](C)[C@@H](O)[C@@H](C)C/C(C)=C/C=C/[C@H](OC)[C@@H]([C@@H](C)[C@@H](O)[C@H](C)[C@@]2(O)C[C@@H](O)[C@H](C)C(C(C)C)O2)OC1=O (stereo partly specified) | . | 7.1µM | . | . | 6.3µM | .
COC(=O)C1=C(c2ccc(F)cc2OCc2ccccc2)C[C@@H]2CC[C@H]1N2C(=O)NCc1cccc(F)c1 | ? | . | ? | ? | . | -
CCCCn1c(=O)c(C(=O)Nc2ccc(C)cn2)c(O)c2ccccc21 | - | - | 13µM | 9.2µM | -[1.91 µM] | .
CN(C)C(=O)Oc1ccc2oc(=O)cc(-c3cc4ccccc4o3)c2c1 | - | - | - | - | - | -
COc1ccc(OC(=O)N(C)C[C@H]2OCc3cnnn3CCCC(=O)N([C@H](C)CO)C[C@@H]2C)cc1 | . | . | - | - | . | -
SMILES | ELG1 DNA repair | VP16 counter | TDP1 cell CPT | DT40 TDP1 no CPT | RORgamma inh | ALOX12 inh
O=C1CO[C@H]2CN(C3CCOCC3)C[C@H]2N1Cc1ccncc1 | . | . | . | . | . | -
CCCCNC(=O)C1CCCN(Cc2nc(-c3ccc(Cl)cc3)oc2C)C1 (stereo unspecified) | . | . | 6.5µM | 4.1µM | . | -
COc1ccc(CN2CCC3(CC2)C(=O)Nc2ccccc23)cc1 | . | . | . | . | . | -[6.33 µM]
COc1cc2c(cc1O)[C@@H]1Cc3ccc(OC)c(O)c3CN1CC2 | ? | . | 4.61µM | 4.11µM | . | -
Cc1ccc(CN2CCSc3ccc(C(=O)N4CCC5(CC4)OCCO5)cc32)cc1 | - | - | ? | ? | - | -
CCOP(=O)(OCC)/C(C#N)=C/c1ccc(-c2ccc(F)cc2F)o1 | ? | - | 14.6µM | ? | - | ?
C[C@@H]1CN([C@H](C)CO)C(=O)c2c(c3ccccc3n2C)-c2ccccc2CO[C@H]1CN(C)Cc1ccc(-c2ccccc2)cc1 | . | . | 18.4µM | 20.6µM | . | -
O=C1NCCOC(=O)[C@H](Cc2ccc(F)cc2)CC/C=C/C[C@H]1CC(=O)N(CCO)Cc1ccccc1 | ? | . | ? | ? | . | -
COCC1CN(C)CC12CCN(Cc1cccc(OC)n1)CC2 (stereo unspecified) | . | . | . | . | . | -
COc1ccc(-c2cc([C@H]3CN4CC[C@H]3C[C@@H]4CNC(=O)c3cccs3)n(C)n2)cc1 | . | . | . | . | . | -
CC(=O)Nc1cccc(-c2ccnc3c2CC(C(=O)NCc2ccco2)O3)c1 (stereo unspecified) | . | . | 1.8µM | 1.6µM | . | -
C#C[C@H]1CN2CC[C@H]1C[C@@H]2CNCc1ccc(F)c(F)c1 | . | . | . | . | . | -
Cc1cccc(NC(=O)CSc2nc3ccccc3c(=O)n2C)c1C | . | . | 8.2µM | 4.11µM | . | ?
COCC1CN(C2CCC2)CC12CCN(Cc1cccnc1)CC2 (stereo unspecified) | . | . | . | . | . | -
CN1C2CCC1/C(=C/c1ccccn1)C(=O)/C2=C\c1ccccn1 | 1.84µM | 2.51µM | 0.517µM | 0.651µM | 2.82µM | -
COc1ccc(C(c2nnnn2-c2c(C)cccc2C)N2CCC(n3c(=O)[nH]c4ccccc43)CC2)cc1 (stereo unspecified) | . | . | 8.2µM | 9.2µM | . | -
O=C(c1ccc(F)cc1)N1CCC(C(=O)O)(c2ccccc2)CC1 | . | . | . | . | . | -[6.33 µM]
CN(C(=O)Oc1ccc([N+](=O)[O-])cc1)c1ccccc1 | ? | - | - | - | - | -
COc1cc2c(cc1O)C[C@H]1c3c(cc(O)c(OC)c3-2)CCN1C | ? | - | - | - | - | -
CC(C)N1CCC(NC(=O)c2cn(Cc3ccccc3)c3ccccc23)CC1 | . | . | . | . | . | -
Cc1ccc(S(=O)(=O)N2Cc3cc(N4CCOCC4)ccc3-n3nncc3C2)cc1 | . | . | - | ? | . | -
CCN(CC)C(=O)c1ccc(NC(=O)c2ccc(N3CCCC3=O)cc2)cc1 | - | . | - | - | . | -
COc1ccc(S(=O)(=O)NC[C@H]2C[C@@H]3CCN2C[C@@H]3CN(C)c2ccccc2)cc1 | . | . | . | . | . | -
O=c1[nH]c(=O)n(-c2ccccc2F)c(O)c1/C=C1\C=Nc2ccccc21 | - | - | 16µM | 21µM | - | -
N#Cc1ccc(C(=O)N2CCN(c3nc4ccc(F)cc4s3)CC2)cc1 | . | . | 2.31µM | 2.31µM | . | -
C[C@@H]1CN([C@@H](C)CO)C(=O)c2c(c3ccccc3n2C)-c2ccccc2CO[C@H]1CN(C)S(=O)(=O)c1ccc(C#N)cc1 | . | . | - | ? | . | ?
S=C(NCCc1ccccc1)N1Cc2ccccc2-n2nncc2C1 | . | . | ? | 20.6µM | . | -
CC/C(=N\Nc1cccc2ccccc12)c1c(O)[nH]c(=O)[nH]c1=O | ? | ? | 5.2µM | 5.8µM | - | ?
CC[C@H]1CN2CC[C@H]1C[C@@H]2CNC(=O)c1ccco1 | . | . | . | . | . | -

Compound activity deposited in PubChem BioAssay by National Center for Advancing Translational Sciences (NCATS).
